Results reported in PubChem BioAssay.
The source made the active and inactive calls.

Legend:
[1] = binders of probe aFSTL3 on microarray, primary screen, stem cell growth factor project, biochemical, small-molecule microarray, fluorescence 635/667 (AID 1064); settings: higher = more signal;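 further: measures binding of the biotinylated anti-FSTL3 antibody to printed compounds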
[2] = binders from COS7 lysate, DM2A8 probe, primary screen, torsin A project, cell lysate, small-molecule microarray, fluorescence 635/667 (AID 1065); settings: higher = more signal, COS7 lysate expressing mutant human TOR1A
[3] = binders of probe aFGF2 on microarray, primary screen, stem cell growth factor project, biochemical, small-molecule microarray, fluorescence 635/667 (AID 1067); settings: higher = more signal;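 further: measures binding of biotinylated aFGF2 protein to printed compounds on slides; z-score merges feature fluorescence and signal-to-noise across triplicate slides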
[4] = binders of probe aFGF10 on microarray, primary screen, stem cell growth factor project, biochemical, small-molecule microarray, fluorescence 635/667 (AID 1071); settings: higher = more signal;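 further: score merges 667 nm spot intensity and signal to noise from triplicate slides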
[5] = target: Neurogenic locus notch homolog protein 2 (Homo sapiens) (UniProt Q04721); test: Notch2 binders on small-molecule microarrays, primary screen, biochemical, small-molecule microarray, 635 nm fluorescence, stem cell growth factors (AID 1073); settings: Notch2 binding, higher = more signal
[6] = target: Pro-neuregulin-1, membrane-bound isoform (Homo sapiens) (UniProt Q02297); test: NRG1 binders on small-molecule microarrays, primary screen, psychiatric disease protein project, biochemical, small-molecule microarray, fluorescence 635/667 (AID 1075); settings: NRG1 binding, 635 nm fluorescence, higher = more signal;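 further: score combines 667 nm spot fluorescence with signal to noise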
[7] = tested on: Neuregulin-1 EGF-like domain; test: binders of neuregulin-1 EGF-like domain, primary screen, biochemical, small-molecule microarray, 635 nm fluorescence (AID 1081); settings: small-molecule microarray binding, higher = more signal;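 further: binding of the protein to compounds printed on small-molecule microarray slides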
[8] = FRG1 promoter luciferase signal modulators, primary screen, FRG1 inhibition for FSHD, cell-based, C2C12 myotubes, firefly/Renilla luciferase, luminescence (AID 1084); settings: higher = more signal, called active from +8 up or from −8 down
[9] = binders of probe aFST on microarray, primary screen, stem cell growth factor project, biochemical, small-molecule microarray, fluorescence 635/667 (AID 1086); settings: higher = more signal;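 further: score merges 667 nm fluorescence with signal-to-noise of each printed compound spot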
[10] = binders of probe aHhip on microarray, primary screen, stem cell growth factor project, biochemical, small-molecule microarray, fluorescence 635/667 (AID 1087); settings: higher = more signal;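 further: score merges spot fluorescence at 667nm with spot signal to noise ratio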
[11] = tested on: PRMT1 (protein arginine N-methyltransferase 1); test: PRMT1 binders on small-molecule microarrays, primary screen, biochemical, small-molecule microarray, 635 nm fluorescence (AID 1088); settings: small-molecule microarray binding, higher = more signal;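 further: binding of Prmt1 protein to compounds spotted on small-molecule microarray slides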
[12] = yeast growth modulation, basal conditions, primary screen, YJM789 clinical isolate, OD600, 24 h (AID 1089);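 further: growth of clinical yeast isolate S. cerevisiae YJM 789 seeded 1000 cells per well; test concentration not given here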; settings: S. cerevisiae YJM789 growth, higher = more signal, called active from +8 up or from −8 down
[13] = fission yeast growth modulation, primary screen, strain 972, OD600, 24 h, no modulator (AID 1090);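 further: basal condition with compound alone and no growth modifier present; test concentration not given here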; settings: S. pombe 972 growth, higher = more signal, called active from +8 up or from −8 down
[14] = S. cerevisiae growth modulation with rapamycin, primary screen, strain BY4716, OD600, 96 h (AID 1091); settings: higher = more signal, called active from +8 up or from −8 down; further: test concentration not given here
[15] = target: Torsin-1A-interacting protein 2 (Homo sapiens) (UniProt Q8NFQ8); test: LULL1 binders on small-molecule microarray, primary screen, cell lysate, human LULL1 lysate, 635/667 nm fluorescence (AID 1092); settings: hLULL1 lysate binding, 635 nm fluorescence, higher = more signal;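 further: probe is lysate of COS7 cells overexpressing human LULL1; score merges per-feature 667 nm fluorescence with signal-to-noise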
[16] = E. coli growth modulation, two-sided OD650, primary screen, E. coli filamentation project, strain DRC41, 24 h (AID 1093); settings: OD650, 24 h, higher = more signal, called active from +8 up or from −8 down;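 further: MC1000 strain lacking acrAB efflux and sulA so SOS filamentation is blocked; test concentration not given here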
[17] = small-molecule microarray binders of probe aLefty2, primary screen, biochemical, biotinylated probe, 635/667 nm fluorescence (AID 1094); settings: higher = more signal;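 further: score merges spot fluorescence near 667 nm with spot signal-to-noise ratio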
[18] = tested on: Noggin (protein binding on small-molecule microarray); test: Noggin binders on small-molecule microarray, primary screen, biochemical, 635/667 nm fluorescence (AID 1095); settings: 635 nm fluorescence, higher = more signal;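 further: score merges 667 nm feature fluorescence with signal to noise over triplicate slides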
[19] = target: Neurogenic locus notch homolog protein 3 (Homo sapiens) (UniProt Q9UM47); test: NOTCH3 binders on small-molecule microarray, primary screen, biochemical, 635/667 nm fluorescence (AID 1096); settings: NOTCH3 binding, 635 nm fluorescence, higher = more signal
[20] = small-molecule microarray binders of probe aEGFR, primary screen, biochemical, biotinylated probe, 635/667 nm fluorescence (AID 1097); settings: higher = more signal;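 further: probe is a biotinylated anti-EGFR antibody binding compounds printed on slides; score combines fluorescence near 667 nm and signal to noise of each spot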

Chain of Torsin-1A-interacting protein 2 (Homo sapiens) (Q8NFQ8 whole entry, looked up): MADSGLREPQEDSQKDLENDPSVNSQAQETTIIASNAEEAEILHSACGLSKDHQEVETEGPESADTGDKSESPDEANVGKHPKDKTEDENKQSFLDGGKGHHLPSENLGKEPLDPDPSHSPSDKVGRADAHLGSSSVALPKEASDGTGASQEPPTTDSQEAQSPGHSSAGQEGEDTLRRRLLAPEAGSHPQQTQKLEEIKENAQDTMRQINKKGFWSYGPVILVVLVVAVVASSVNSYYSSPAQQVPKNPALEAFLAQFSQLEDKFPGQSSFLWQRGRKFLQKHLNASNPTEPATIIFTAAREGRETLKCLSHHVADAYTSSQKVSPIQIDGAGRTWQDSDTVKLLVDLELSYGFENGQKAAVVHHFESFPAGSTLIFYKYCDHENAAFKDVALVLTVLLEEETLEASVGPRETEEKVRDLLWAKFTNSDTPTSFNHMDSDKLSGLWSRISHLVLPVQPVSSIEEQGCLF
Chain of Neurogenic locus notch homolog protein 3 (Homo sapiens) (Q9UM47 whole entry, looked up): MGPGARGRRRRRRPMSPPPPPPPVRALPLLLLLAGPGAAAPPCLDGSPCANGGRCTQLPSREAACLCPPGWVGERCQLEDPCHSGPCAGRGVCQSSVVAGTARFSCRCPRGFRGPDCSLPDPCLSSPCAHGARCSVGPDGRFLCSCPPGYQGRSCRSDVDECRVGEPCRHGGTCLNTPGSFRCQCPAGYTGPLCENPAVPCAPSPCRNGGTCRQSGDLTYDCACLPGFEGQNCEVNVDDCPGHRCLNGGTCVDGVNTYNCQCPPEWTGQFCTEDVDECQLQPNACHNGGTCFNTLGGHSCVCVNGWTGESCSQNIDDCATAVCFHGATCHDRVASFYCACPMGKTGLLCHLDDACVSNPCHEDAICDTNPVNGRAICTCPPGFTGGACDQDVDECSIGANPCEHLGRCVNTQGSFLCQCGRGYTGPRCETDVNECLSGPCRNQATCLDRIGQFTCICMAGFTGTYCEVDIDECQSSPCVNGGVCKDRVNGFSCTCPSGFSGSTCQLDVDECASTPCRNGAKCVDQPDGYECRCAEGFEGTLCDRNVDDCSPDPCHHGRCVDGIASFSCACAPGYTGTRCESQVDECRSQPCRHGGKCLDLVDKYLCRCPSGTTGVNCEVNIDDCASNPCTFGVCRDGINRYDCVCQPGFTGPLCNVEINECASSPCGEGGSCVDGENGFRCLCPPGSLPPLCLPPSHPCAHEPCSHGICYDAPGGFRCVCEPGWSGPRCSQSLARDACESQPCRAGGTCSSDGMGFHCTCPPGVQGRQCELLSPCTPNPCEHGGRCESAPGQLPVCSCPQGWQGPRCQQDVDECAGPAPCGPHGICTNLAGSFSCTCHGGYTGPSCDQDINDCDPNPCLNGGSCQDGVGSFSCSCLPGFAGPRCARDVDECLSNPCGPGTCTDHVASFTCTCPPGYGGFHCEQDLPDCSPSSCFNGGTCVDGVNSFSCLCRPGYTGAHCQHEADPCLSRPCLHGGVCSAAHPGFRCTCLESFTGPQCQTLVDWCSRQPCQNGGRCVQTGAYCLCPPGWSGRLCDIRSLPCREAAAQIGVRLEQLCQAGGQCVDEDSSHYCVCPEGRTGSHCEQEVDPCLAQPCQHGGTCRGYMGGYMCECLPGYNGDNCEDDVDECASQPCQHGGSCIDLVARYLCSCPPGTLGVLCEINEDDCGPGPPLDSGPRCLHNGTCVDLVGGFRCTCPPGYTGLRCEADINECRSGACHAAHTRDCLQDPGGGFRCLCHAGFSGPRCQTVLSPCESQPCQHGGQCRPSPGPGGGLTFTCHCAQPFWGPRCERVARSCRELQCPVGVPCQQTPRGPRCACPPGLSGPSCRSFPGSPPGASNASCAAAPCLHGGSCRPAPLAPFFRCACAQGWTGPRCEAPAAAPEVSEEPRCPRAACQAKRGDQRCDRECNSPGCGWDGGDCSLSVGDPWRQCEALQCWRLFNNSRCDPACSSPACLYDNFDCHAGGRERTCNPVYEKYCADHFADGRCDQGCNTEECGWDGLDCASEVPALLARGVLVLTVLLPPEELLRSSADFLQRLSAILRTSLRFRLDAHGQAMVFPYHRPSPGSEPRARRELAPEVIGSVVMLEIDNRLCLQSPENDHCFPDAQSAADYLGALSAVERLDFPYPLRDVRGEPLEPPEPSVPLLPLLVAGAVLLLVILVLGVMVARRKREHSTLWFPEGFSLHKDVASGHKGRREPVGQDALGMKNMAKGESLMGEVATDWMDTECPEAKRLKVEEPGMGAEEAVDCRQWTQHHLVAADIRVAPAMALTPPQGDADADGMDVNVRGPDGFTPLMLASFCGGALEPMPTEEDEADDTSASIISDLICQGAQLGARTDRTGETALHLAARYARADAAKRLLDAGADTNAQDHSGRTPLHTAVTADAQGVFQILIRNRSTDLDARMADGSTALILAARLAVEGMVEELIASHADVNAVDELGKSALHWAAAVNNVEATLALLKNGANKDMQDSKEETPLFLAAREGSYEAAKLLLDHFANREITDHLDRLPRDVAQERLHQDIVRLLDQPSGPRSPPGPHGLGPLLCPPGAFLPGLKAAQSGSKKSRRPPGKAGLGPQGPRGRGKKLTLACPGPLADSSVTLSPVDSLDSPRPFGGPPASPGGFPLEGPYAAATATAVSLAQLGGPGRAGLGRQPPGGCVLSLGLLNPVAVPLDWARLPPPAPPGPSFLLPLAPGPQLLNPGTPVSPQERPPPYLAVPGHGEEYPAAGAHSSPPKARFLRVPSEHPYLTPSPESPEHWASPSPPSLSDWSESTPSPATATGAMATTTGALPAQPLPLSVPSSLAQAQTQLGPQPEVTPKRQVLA
Chain of Pro-neuregulin-1, membrane-bound isoform (Homo sapiens) (Q02297 whole entry, looked up, the tested form may be a part, canonical isoform): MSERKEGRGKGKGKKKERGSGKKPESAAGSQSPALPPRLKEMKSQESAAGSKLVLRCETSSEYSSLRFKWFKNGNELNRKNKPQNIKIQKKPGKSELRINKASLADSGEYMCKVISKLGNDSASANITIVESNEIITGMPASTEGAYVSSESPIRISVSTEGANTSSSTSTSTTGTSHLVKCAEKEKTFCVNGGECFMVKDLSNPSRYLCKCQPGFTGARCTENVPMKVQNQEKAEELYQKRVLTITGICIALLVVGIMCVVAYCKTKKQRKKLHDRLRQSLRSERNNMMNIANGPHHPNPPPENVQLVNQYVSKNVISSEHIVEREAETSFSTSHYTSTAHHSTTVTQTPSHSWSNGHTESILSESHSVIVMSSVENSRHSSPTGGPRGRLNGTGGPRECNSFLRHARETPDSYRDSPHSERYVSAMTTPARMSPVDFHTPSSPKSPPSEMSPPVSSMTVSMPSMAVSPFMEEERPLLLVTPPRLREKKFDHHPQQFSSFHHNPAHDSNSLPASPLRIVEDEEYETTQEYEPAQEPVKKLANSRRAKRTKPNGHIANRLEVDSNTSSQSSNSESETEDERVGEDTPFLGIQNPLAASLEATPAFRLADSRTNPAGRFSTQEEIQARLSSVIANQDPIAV

| SMILES | composite z-score [1] | composite z-score [2] | composite z-score [3] | composite z-score [4] | composite z-score [5] | composite z-score [6] | composite z-score [7] | z-score [8] | composite z-score [9] | composite z-score [10] | composite z-score [11] | z-score [12] | z-score [13] | z-score [14] | composite z-score [15] | z-score [16] | composite z-score [17] | composite z-score [18] | composite z-score [19] | composite z-score [20] |
| --- | --- | --- | --- | --- | --- | --- | --- | --- | --- | --- | --- | --- | --- | --- | --- | --- | --- | --- | --- | --- |
| C[C@]1(C(=O)NC2CC2)c2ccccc2C(=O)N(Cc2ccc(OC(F)(F)F)cc2)[C@H]1c1ccc(CO)cc1 | 0.652 | 0.179 | -0.0642 | -0.366 | -1.02 | -0.47 | 0.745 | -1.68 (inactive) | 0.0221 | -0.111 | -0.613 | -0.352 (inactive) | -0.0814 (inactive) | -0.439 (inactive) | 1.77 | 0.735 (inactive) | -0.128 | -0.221 | -0.943 | -0.169 |
| O=c1cccc(-c2ccc(C(F)(F)F)cc2)o1 | -0.0035 | -0.814 | -0.045 | -0.173 | -0.33 | -0.289 | -0.44 | 3.27 (inactive) | -0.126 | -0.0994 | -1.99 | -2.99 (inactive) | -8.39 (active) | 0.427 (inactive) | -0.0985 | -0.491 (inactive) | -0.16 | -0.161 | -0.894 | -0.22 |
| CC(C)CN1C(=O)[C@@]2(c3ccc([N+](=O)[O-])cc3)CC(=O)N(CC34CC5CC(CC(C5)C3)C4)[C@@H]2c2ccc(CO)cc21 | 0.311 | -1.76 | -0.186 | -0.34 | -0.602 | 0.251 | -0.594 | 0.0918 (inactive) | 0.0959 | -0.0994 | -0.297 | 0.275 (inactive) | 0.0569 (inactive) | -1.32 (inactive) | 0.295 | -1.55 (inactive) | -0.239 | -1.21 | -0.506 | -0.256 |
| CCOC(=O)C1=C[C@@H](c2ccccc2)N(S(=O)(=O)c2ccc(C)cc2)[C@H]1c1cccc(Cl)c1 | 0.266 | 1.81 | 0.085 | 0.885 | 1.58 | 1.34 | 0.991 | -2.98 (inactive) | 1.02 | -0.0919 | 1.57 | 0.962 (inactive) | 1.71 (inactive) | 2.24 (inactive) | 2.67 | -0.913 (inactive) | 0.268 | 0.688 | 1.07 | 0.143 |
| CN(C)CCCCNC(=O)[C@H]1C[C@H]2C(=O)N[C@@H](CCCCN(C)C)C(=O)N2[C@H]1c1cccc(OCCO)c1 | -0.852 | 1.25 | 0.0025 | 1.02 | 0.591 | 0.839 | 1.32 | -0.275 (inactive) | 0.402 | -0.381 | 1.53 | 0.328 (inactive) | 1.22 (inactive) | -0.378 (inactive) | 2.74 | -0.0359 (inactive) | -0.0474 | 1.38 | 0.993 | -0.219 |
| COC(=O)[C@@]1(Cc2ccc(OC)cc2)[C@H]2c3cc(C(=O)N(C)C)n(CCc4c[nH]c5ccc(O)cc45)c3C[C@H]2CN1C(=O)c1ccccc1 | 1.27 | -0.0234 | 0.147 | 1.04 | 1.69 | 1.91 | 1.25 | 1.5 (inactive) | 1.7 | 0.177 | 0.56 | 1.94 (inactive) | 0.466 (inactive) | 3.51 (inactive) | 3.36 | -0.765 (inactive) | 0.41 | -0.0794 | 1.02 | 0.102 |
| Cc1c(NC(=O)/C(C#N)=C/C=C/c2ccccc2[N+](=O)[O-])c(=O)n(-c2ccccc2)n1C | -0.0331 | 0.563 | 0.0415 | 0.0448 | 1.03 | 1.1 | 1.13 | -0.844 (inactive) | 0.334 | 0.0352 | 0.454 | 0.218 (inactive) | -0.322 (inactive) | 0.477 (inactive) | 1.85 | 1.02 (inactive) | -0.0124 | 0.148 | 0.945 | -0.0043 |
| CC(C)C(O)C1C=CC2C(=O)N(C)C(=O)C2N1Nc1ccccc1 (stereo not given) | 0.383 | 0.681 | 0.364 | 0.914 | 1.69 | 1.19 | 1.37 | 2.73 (inactive) | 1.35 | 0.67 | 0.694 | 0.324 (inactive) | -0.163 (inactive) | 0.204 (inactive) | 3.3 | -0.381 (inactive) | 0.873 | 0.206 | 0.707 | 0.515 |
| COc1ccc(NN2C(C(O)c3ccccn3)C=CC3C(=O)N(C4CCCCC4)C(=O)C32)cc1 (stereo not given) | -0.218 | -0.287 | 0.0944 | 0.467 | 1.59 | 1.36 | 1.17 | 3.21 (inactive) | 1.29 | -0.152 | 1.56 | -0.199 (inactive) | -0.121 (inactive) | 0.151 (inactive) | 3.26 | 0.265 (inactive) | 0.282 | 0.05 | 1.05 | 0.134 |
